In PubChem BioAssay (Tox21):
Results filed as inconclusive are left out. Calls of active or inactive are those of the source. Unless noted, calls follow the shape of the full dose curve.

Key:
[1] = qHTS assay to identify small molecule agonists of the vitamin D receptor (VDR) signaling pathway - cell viability counter screen (AID 743224; active = well fitted curve in the direction sought with a large enough effect in the repeat runs; an effect the other way counts as inactive or inconclusive; also: series mostly up to about 63 µM; nearly all actives have a fitted effect of over 50% in size)
Outline: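 Cytotoxicity counter screen: VDR-bla cells, 16 h compound exposure at 37C, 5% CO2; CellTiter-Glo luminescence, 30 min RT, same wells as bla read.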

[2] = qHTS assay to identify small molecule antagonists of the vitamin D receptor (VDR) signaling pathway - cell viability counter screen (AID 743225; active = well fitted curve in the direction sought with a large enough effect in the repeat runs; an effect the other way counts as inactive or inconclusive; also: nearly all actives have a fitted effect of over 50% in size)
Outline: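 Same-well multiplex: following 16 h treatment of HEK 293T cells carrying a UAS-driven beta-lactamase reporter with compound and agonist (3 nM final), and a 2 h FRET substrate step, CellTiter-Glo was added and luminescence read after 30 min.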

[3] = qHTS assay to identify small molecule agonists of the NFkB signaling pathway (AID 1159509; active = well fitted curve in the direction sought with a large enough effect in the signal ratio in the repeat runs, not every such curve was filed as active; the % refers to the signal ratio; also: series mostly up to about 61 µM)
Outline: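 Beta-lactamase reporter assay run in quantitative high-throughput format on an NF-kB-responsive ME-180 line, with 5 hr compound treatment and a FRET-based blue/green fluorescence readout.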

[4] = qHTS assay to identify small molecule agonists of the NFkB signaling pathway - cell viability counter screen (AID 1159515); also: series mostly up to about 61 µM; nearly all actives have a fitted effect of over 55% in size
Outline: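 ME-180 NFkB-bla cells, 2,000/well; overnight attach; compound 5 hr, 37 C/5% CO2; LiveBLAzer substrate 1.5 hr RT; then CellTiter-Glo in same wells, 30 min RT, luminescence read.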

[5] = qHTS assay to identify small molecule agonists of the endoplasmic reticulum stress response signaling pathway (AID 1159516; active = well fitted activation curve with a large enough effect in the signal ratio in the repeat runs, not every such curve was filed as active; the % refers to the signal ratio)
Outline: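 HeLa ESRE-bla reporter line; cpd 5 h, 37 C/5% CO2; LiveBLAzer B/G FRET substrate 2 h RT; ex 405, em 460/530 nm.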

[6] = qHTS assay to identify small molecule agonists of the endoplasmic reticulum stress response signaling pathway - cell viability counter screen (AID 1159517);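 also: HeLa cells carrying an ER stress response element beta-lactamase reporter; series mostly up to about 61 µM; nearly all actives have a fitted effect of over 50% in size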
Outline: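 Steps: seed 1,500 ESRE-bla HeLa cells per well; incubate overnight at 37 C, 5% CO2; add compounds in DMSO for 5 hr; run FRET substrate 2 hr RT; add CellTiter-Glo, wait 30 min, read luminescence.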

[7] = qHTS assay to identify small molecule antagonists of the retinoid-related orphan receptor gamma (ROR-gamma) signaling pathway - cell viability counter screen (AID 1159520; active = well fitted curve in the direction sought with a large enough effect in the repeat runs; an effect the other way counts as inactive or inconclusive; also: nearly all actives have a fitted effect of over 50% in size)
Outline: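 Tet-on ROR gamma CHO cells were given compounds for 2 hr, then doxycycline hyclate at 1 uM final, and incubated 16 hr at 37 C. Viability was measured as ATP content by CellTiter-Glo luminescence.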

[8] = molecular target: Nuclear receptor ROR-gamma (Homo sapiens) (UniProt P51449); assay: qHTS assay to identify small molecule antagonists of the retinoid-related orphan receptor gamma (ROR-gamma) signaling pathway (AID 1159521; active = well fitted curve in the direction sought with a large enough effect in the repeat runs; an effect the other way counts as inactive or inconclusive)
Outline: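 Inducible-expression reporter assay: doxycycline (1 uM final) switched on RORγ in CHO cells bearing a ROR response element-luciferase construct, with test compounds present from 2 h beforehand. Decreased luminescence after 16 h defined antagonist activity.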

[9] = qHTS assay to identify small molecule agonists of the AP-1 signaling pathway (AID 1159526)
[10] = qHTS assay to identify small molecule agonists of the AP-1 signaling pathway - cell viability counter screen (AID 1159525); also: nearly all actives have a fitted effect of over 55% in size
Outline: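 Same-well cytotoxicity counter screen of the Tox21 10K library in ME-180 cells. The readout is ATP-dependent luminescence after 5 h compound treatment. Data are normalised to DMSO and tetra n-octyl ammonium bromide controls.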

Measured: Potency

CCOC(=O)NCCC[Si](OCC)(OCC)OCC
not listed: [10]
inactive: all other assays above

CCN(O)CC
not listed: [9] | [10]
inactive: all other assays above

COc1ccccc1OCC(O)COC(N)=O (stereo unspecified)
not listed: [9] | [10]
inactive: all other assays above

O=C(Cl)c1cccc([N+](=O)[O-])c1
not listed: [2] | [8]
inactive: all other assays above

CC(C)S
not listed: [8]
inactive: all other assays above

CC(CNC1CCCCC1)OC(=O)c1ccccc1 (stereo unspecified)
not listed: [8]
inactive: all other assays above

CC/C=C\CCOC(=O)CCCCC
not listed: [2] | [8]
inactive: all other assays above

CC(C)(C)C1CCCCC1=O (stereo unspecified)
not listed: [8]
inactive: all other assays above

CCCOCCC
not listed: [2] | [8]
inactive: all other assays above

CC(C)Nc1nc(N)nc(Cl)n1
not listed: [8]
inactive: all other assays above

NC(=O)NS(=O)(=O)c1ccc(Cl)cc1
not listed: [8]
inactive: all other assays above

Cc1ncc(CO)c(CN)c1O
not listed: [8]
inactive: all other assays above

COc1cc(Cl)ccc1Cl
not listed: [8]
inactive: all other assays above

O=C(O)[C@@H]1CSCN1
not listed: [8]
inactive: all other assays above
